The supplement of paper PMC4840960

Tested on: E18 rat cortical neuron-glia co-culture
Assay: myelination (MBP fiber length per Olig2+ nucleus), % of 1 µM DAPT response (DMSO = 0) (% of DAPT); higher = more myelination, active = 50 or more
Conditions: 1 µM; treatment time: 8 days (DIV5-DIV13)
Outline: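 Four 10X fields in each of duplicate wells were analysed after cultures were fixed in 4 % paraformaldehyde and immunostained for MBP and Olig2, with DAPI as the nuclear counterstain. The cultures were papain-dissociated primary E18 rat cortical co-cultures at 20,000 cells/well on poly-d-lysine/laminin 96-well plates, dosed with library compounds at 1 or 5 µM in myelination medium from DIV5 to DIV13. The myelination readout was continuous straight MBP fiber length per Olig2+ nucleus, with 0.1 % DMSO set to 0 and a 1 µM positive control set to 100.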

myelination, inactive:
COc1ccccc1N1CCN(CC(O)COc2cccc3ccccc23)CC1 (stereo unspecified) [Naftopidil] -33.5
C#C[C@]1(O)CC[C@H]2[C@@H]3[C@H](C)CC4=C(CCC(=O)C4)[C@H]3CC[C@@]21C [Tibolone] -17.1
CC(=O)/N=c1/sc(S(N)(=O)=O)nn1C [Methazolamide] -8.24
CCCc1nc2c(C)cc(-c3nc4ccccc4n3C)cc2n1Cc1ccc(-c2ccccc2C(=O)O)cc1 [Telmisartan] -7.37
CN(Cc1cnc2nc(N)nc(N)c2n1)c1ccc(C(=O)N[C@@H](CCC(=O)O)C(=O)O)cc1 [Methotrexate] -20.4
COc1ccc([C@@H]2Sc3ccccc3N(CCN(C)C)C(=O)[C@@H]2OC(C)=O)cc1 [Diltiazem] -10.1
CN1CCC(=C2c3ccccc3CCc3sccc32)CC1 [Pizotyline] -41
COc1cc(OC)c(C(=O)CCCN2CCCC2)c(OC)c1 [Buflomedil] -13.2
CC(=O)OCC(=O)[C@@]12OC(C)(C)O[C@@H]1C[C@H]1[C@@H]3C[C@H](F)C4=CC(=O)C=C[C@]4(C)[C@@]3(F)[C@@H](O)C[C@@]12C [Fluocinonide] -38
C[C@]12C[C@H](O)[C@H]3[C@@H](CCC4=CC(=O)CC[C@@]43C)[C@@H]1CC[C@@H]2C(=O)CO [Corticosterone] -7.15
C[C@@H]1C[C@H]2[C@@H]3C[C@H](F)C4=CC(=O)C(Cl)=C[C@]4(C)[C@@]3(F)[C@@H](O)C[C@]2(C)[C@@]1(O)C(=O)CO [Halometasone hydrate] -20.7
